In PubChem BioAssay (Tox21) one finds Potency data, which are given here for 17 molecules.

The nature of experiment [1]: qHTS assay to identify small molecule antagonists of the thyroid receptor (TR) signaling pathway - cell viability counter screen (AID 743064). Also: nearly all actives have a fitted effect of over 50% in size. Also: potency is read from the fitted curve at half-maximal effect. Put shortly:
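Counter screen for cytotoxicity: compound plus T3 (1 nM final) on GH3.TRE-Luc cells, 23.5 h at 37 °C, then fluorescence viability readout with CellTiter-Fluor.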
On the technique in general: qHTS replaces the single test concentration by a dilution series.

A short description of experiment [2]: qHTS assay to identify small molecule antagonists of the thyroid receptor (TR) signaling pathway (AID 743065). Also: nearly all actives have a fitted effect of over 55% in size. Also: potency is read from the fitted curve at half-maximal effect. In outline: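 GH3.TRE-Luc rat pituitary cells carrying two TR response elements driving luciferase were plated for 4 h, given compound plus 1 nM T3 (final), and incubated 23.5 h at 37 C. ONE-Glo luminescence measured reporter inhibition; CellTiter-Fluor fluorescence tracked cytotoxicity.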

Experiment [3] relates to thyroid hormone receptor (rat, GH3 cells). The experiment in a line: qHTS assay to identify small molecule agonists of the thyroid receptor (TR) signaling pathway (AID 743066; calls by dose curve).
The nature of experiment [4]: qHTS assay to identify small molecule antagonists of the estrogen receptor alpha (ER-alpha) signaling pathway - cell viability counter screen (AID 743074; calls by dose curve;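 also: HEK293 cells carrying ER-alpha-UAS-bla reporter stimulated with 17beta-estradiol; nearly all actives have a fitted effect of over 45% in size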).
Experiment [5] in a line: qHTS assay to identify small molecule antagonists of the estrogen receptor alpha (ER-alpha) signaling pathway using the BG1 cell line - cell viability counter screen (AID 743081).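 Also: compound given together with 17beta-estradiol as the ER stimulus; nearly all actives have a fitted effect of over 45% in size.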 Also: potency is read from the fitted curve at half-maximal effect.
Another experiment deals with Aromatase (Homo sapiens) (UniProt P11511). Kind of experiment: qHTS assay to identify aromatase inhibitors (AID 743083). Also: nearly all actives have a fitted effect of over 55% in size. Also: potency is read from the fitted curve at half-maximal effect.
Sequence of Aromatase (Homo sapiens) (P11511 whole entry, looked up): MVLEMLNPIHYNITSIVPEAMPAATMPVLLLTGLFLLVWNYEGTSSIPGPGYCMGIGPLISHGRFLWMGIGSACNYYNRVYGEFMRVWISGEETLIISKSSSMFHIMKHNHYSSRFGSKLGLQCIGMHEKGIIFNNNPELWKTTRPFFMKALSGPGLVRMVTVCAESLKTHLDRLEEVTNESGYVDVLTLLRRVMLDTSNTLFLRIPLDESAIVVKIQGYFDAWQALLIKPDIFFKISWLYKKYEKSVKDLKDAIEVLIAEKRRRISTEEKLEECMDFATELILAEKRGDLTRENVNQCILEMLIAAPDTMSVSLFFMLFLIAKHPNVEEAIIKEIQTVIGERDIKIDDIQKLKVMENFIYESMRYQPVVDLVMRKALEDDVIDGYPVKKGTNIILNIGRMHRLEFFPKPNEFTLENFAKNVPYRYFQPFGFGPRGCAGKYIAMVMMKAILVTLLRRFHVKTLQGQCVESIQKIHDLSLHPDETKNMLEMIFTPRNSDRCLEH
Experiment [6] has as its target Estrogen receptor (Homo sapiens) (UniProt P03372). The experiment in a line: qHTS assay to identify small molecule agonists of the estrogen receptor alpha (ER-alpha) signaling pathway (AID 743075; calls by dose curve;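 also: HEK293 GripTite cells with ER-alpha and UAS-driven beta-lactamase reporter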).
The target is the same in experiment [7]. The experiment in a line: qHTS assay to identify small molecule agonists of the estrogen receptor alpha (ER-alpha) signaling pathway using the BG1 cell line (AID 743079). Also: nearly all actives have a fitted effect of over 20% in size. The conditions noted are these: BG1Luc4E2 cells, ERE-luciferase agonist, 22 h; activation: at 70.3 µM (top of the series).
For experiment [8] the target is unchanged. The experiment in a line: qHTS assay to identify small molecule antagonists of the estrogen receptor alpha (ER-alpha) signaling pathway (AID 743069; active = well fitted curve in the direction sought with a large enough effect in the signal ratio in the repeat runs, not every such curve was filed as active; the % refers to the signal ratio). In outline: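 Estradiol-stimulated ER-alpha-UAS-bla HEK293 cells, 18 hr compound exposure at 37C. LiveBLAzer B/G substrate, 2 hr RT, fluorescence read.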
The nature of experiment [9]: qHTS assay to identify small molecule antagonists of the estrogen receptor alpha (ER-alpha) signaling pathway using the BG1 cell line (AID 743080; calls by dose curve;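 also: BG1 cells stimulated with 17beta-estradiol alongside compound; nearly all actives have a fitted effect of over 25% in size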). Put shortly:
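Readout is ONE-Glo luminescence, taken 30 min at room temperature after reagent addition, preceded by a CellTiter-Fluor viability read; BG1-Luc-4E2 cells had received compound and 17beta-estradiol for 21.5 h at 37 C.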

Structures are written as SMILES. Records with an inconclusive call do not appear. Calls of active or inactive are those of the source. Unless noted, calls follow the shape of the dose curve; as a rule, active = well fitted curve in the direction sought with a large enough effect in the repeat runs; inconclusive = weak or mixed curves; inactive = no such curve, though single readings can be large; an effect the other way counts as inactive or inconclusive. Starred links: 1 amine or outer side, 2 acyl side, 3 side chain; linkers in the order of their positions; H or OH if unused. Positions of bridges follow the written chain, without caps; N, C: chain ends. Non-standard residues stand in square brackets, D forms with d. Residues, ends and D or L forms follow the SMILES beside them. *: point of attachment. X5 = NC1=N[C@@H]([C@H](N[*:1])C(=O)[*:2])C[C@H](O)N1; ΔAla(Z-3-ureido) = NC(=O)N/C=C(\N)C(=O)O; β3hOrn = NCCC[C@H](N)CC(=O)*; Dap = NC[C@H](N)C(=O)O

Sequence of Estrogen receptor (Homo sapiens) (P03372 whole entry, looked up): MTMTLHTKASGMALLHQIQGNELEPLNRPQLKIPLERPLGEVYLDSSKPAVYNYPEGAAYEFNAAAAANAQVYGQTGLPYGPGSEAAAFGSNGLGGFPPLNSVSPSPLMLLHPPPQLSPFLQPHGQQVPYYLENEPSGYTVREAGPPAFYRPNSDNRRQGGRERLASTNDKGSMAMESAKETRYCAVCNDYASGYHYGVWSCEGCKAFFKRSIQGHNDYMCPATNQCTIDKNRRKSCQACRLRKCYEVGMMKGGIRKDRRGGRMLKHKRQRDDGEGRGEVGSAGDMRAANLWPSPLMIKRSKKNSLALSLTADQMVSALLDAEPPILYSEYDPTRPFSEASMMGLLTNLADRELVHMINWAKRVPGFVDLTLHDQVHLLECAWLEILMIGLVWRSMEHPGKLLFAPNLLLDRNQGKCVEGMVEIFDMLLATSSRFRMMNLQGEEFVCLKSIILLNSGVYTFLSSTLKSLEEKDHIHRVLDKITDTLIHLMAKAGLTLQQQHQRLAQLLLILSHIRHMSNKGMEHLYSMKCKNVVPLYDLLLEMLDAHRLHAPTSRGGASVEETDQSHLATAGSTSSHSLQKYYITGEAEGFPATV

Turning to `C[C@@H](O)[C@H]1C(=O)N2C(C(=O)[O-])=C(SC3Cn4cnc[n+]4C3)[C@H](C)[C@H]12` (stereo not given in full), the Potency result (in experiment [1]; in [2]; in experiment [3]; in experiment [4]; in experiment [5]; with Aromatase (Homo sapiens)) was “inactive” in each case.

For `CCOC(=O)[C@H](CCc1ccccc1)N[C@@H](C)C(=O)N1CC2(C[C@H]1C(=O)O)SCCS2`, the Potency entry (in experiment [1]; in experiment [2]; in [3]; in experiment [5]; with Aromatase (Homo sapiens)) was “inactive” throughout.

For the molecule `NNc1nnc(Cc2ccncc2)c2ccccc12`, the Potency entry in experiment [1], in experiment [3] and in [4] was “inactive” throughout. Moreover, the Potency in [2] was 4.73 µM (active); with Aromatase (Homo sapiens), 13.3 µM (active).

On to `O=C1NC(=O)[C@H]2[C@@H]1[C@@H]1C=C[C@H]2C1`, for which the Potency entry (in [1]; in experiment [2]; in experiment [3]; in [4]; in experiment [5]; in the experiment with Aromatase (Homo sapiens)) was “inactive” each time.

With `NCCC[C@H](N)CC(=O)N[C@H]1CNC(=O)[C@H]([C@H]2C[C@H](O)NC(N)=N2)NC(=O)/C(=C/NC(N)=O)NC(=O)[C@H](CO)NC(=O)[C@H](CO)NC1=O` (β3hOrn-[Dap]SS[ΔAla(Z-3-ureido)][X5]; lactam 1-C), the Potency entry (in experiment [1]; in experiment [2]; in experiment [3]; in [4]; in experiment [5]; in the experiment with Aromatase (Homo sapiens)) was “inactive” each time.

In the case of `C=C1C(=C/C=C2\CCC[C@]3(C)[C@@H]([C@H](C)/C=C/[C@H](C)C(C)C)CC[C@@H]23)C[C@@H](O)C[C@@H]1O`, the Potency in experiment [1] and in experiment [2] was 29.8 µM (active) each time. Further, the Potency result in experiment [3], in experiment [6] and in experiment [7] was “inactive” in each case.

`CCCCCCCCCCCCCCCCCCCCCCO`: the Potency entry (in experiment [1]; in experiment [2]; in experiment [3]; in [4]; in [5]; with Aromatase (Homo sapiens)) was “inactive” each time.

In the case of `CCCC(=O)Nc1ncnc2c1ncn2[C@@H]1O[C@@H]2COP(=O)(O)O[C@H]2[C@H]1OC(=O)CCC`, the Potency result (in [1]; in experiment [2]; in experiment [3]; in experiment [4]; in [5]; with Aromatase (Homo sapiens)) was “inactive” in each case.

In the case of `CCOC(=O)C1=C[C@@H](OC(CC)CC)[C@H](NC(C)=O)[C@@H](N)C1`, the Potency entry (in [1]; in experiment [2]; in [3]; in experiment [4]; in the experiment with Aromatase (Homo sapiens)) was “inactive” each time.

For `C[C@H](CSC(=O)c1ccccc1)C(=O)N1C[C@@H](Sc2ccccc2)C[C@H]1C(=O)O`, the Potency result in [1], in experiment [3], in [8], in experiment [4], in experiment [6] and in experiment [7] was “inactive” in each case. Moreover, the Potency result (in experiment [9]; in [5]; with Aromatase (Homo sapiens)) was “inactive” each time.

As for `CCOC(=O)Cc1cccc(-c2cc(CCCCCCc3ccc(O[C@H]4O[C@H](COC(C)=O)[C@@H](OC(C)=O)[C@H](OC(C)=O)[C@@H]4OC(C)=O)c(-c4cccc(CC(=O)OCC)c4)c3)ccc2O[C@H]2O[C@H](COC(C)=O)[C@@H](OC(C)=O)[C@H](OC(C)=O)[C@@H]2OC(C)=O)c1`, the Potency entry in [1], in [3], in [8], in experiment [4], in experiment [6] and in experiment [7] was “inactive” throughout. Besides, the Potency result (in experiment [9]; in the experiment with Aromatase (Homo sapiens)) was “inactive” in each case.

Regarding `CCN1C(=O)NC(c2ccccc2)C1=O` (stereo not given), the Potency entry in experiment [1], in experiment [3], in experiment [8], in experiment [4], in [6] and in [7] was “inactive” in each case. The Potency result (in experiment [9]; in [5]; with Aromatase (Homo sapiens)) was “inactive” in each case.

`O.O=C([O-])CC([S-])C(=O)[O-].[Au+].[Na+].[Na+]` (stereo not given): the Potency result in experiment [1], in [3], in experiment [8], in experiment [4], in [6] and in experiment [7] was “inactive” each time. Further, the Potency entry (in [9]; in experiment [5]; with Aromatase (Homo sapiens)) was “inactive” throughout.

Consider `Cc1cc(/C=C/c2ccc3cc(N(C)C)ccc3[n+]2C)c(C)n1-c1ccccc1`, for which the Potency is 6.39 µM (active) in experiment [1], 4.03 µM (active) in [2], 11.4 µM (active) in experiment [5] and 7.17 µM (active) with Aromatase (Homo sapiens).

Turning to `CC[C@@H](C(=O)[C@@H](C)[C@@H](O)[C@H](C)[C@@H]1O[C@@H]([C@@H](CC)C(=O)O)CC[C@@H]1C)[C@H]1O[C@]2(C=C[C@@H](O)[C@]3(CC[C@@](C)([C@H]4CC[C@](O)(CC)[C@H](C)O4)O3)O2)[C@H](C)C[C@@H]1C`, the Potency in experiment [1] and in experiment [2] was 0.668 µM (active) throughout. Further, the Potency result in the experiment with Aromatase (Homo sapiens) is “inactive”.

In the case of `N[C@H](CCC(=O)O)C(=O)O`, the Potency entry in experiment [1], in experiment [3], in [8], in experiment [4], in experiment [6] and in experiment [7] was “inactive” in each case. In addition, the Potency result (in experiment [9]; in experiment [5]; with Aromatase (Homo sapiens)) was “inactive” throughout.

With `CO[C@H]1O[C@@H]2O[C@@]3(C)CC[C@H]4[C@H](C)CC[C@@H]([C@H]1C)[C@@]24OO3`, the Potency entry in [1], in [3], in [8], in experiment [4], in experiment [6] and in [7] was “inactive” each time. Further, the Potency entry (in [9]; in experiment [5]; with Aromatase (Homo sapiens)) was “inactive” each time.
